Measurements published in PubChem BioAssay AID1159580 (chemical genetic matrix, 2015).
Among all 5,500 compounds or so, about 2,000 (36%) were called active. Roughly 18% stayed inconclusive and do not appear here. Cut-off read from the data, not from the text of the source: active = normalized growth mostly below about 0.91 (no sharp cut-off); inconclusive = no clear call, values can overlap the other calls; inactive = mostly above about 0.92. This is one part of the list.

Test: chemical genetic growth profiling, strain panel (AID 1159580);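 note: tested at 20 µM; growth read once vehicle control cultures reached saturation at 30 °C; 1 = growth at the plate median or of vehicle wells; lower values mean less growth of the strain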
Settings: growth OD

Measured: normalized growth

CN=C(N)NCCCC(N)C(=O)O (stereo unspecified)
inactive: S. cerevisiae deletion strains, locus YAL013W, strain DEP1, hits give low values 1.02 | S. cerevisiae deletion strains, locus YBR021W, strain FUR4, hits give low values 1.03 | S. cerevisiae deletion strains, locus YBR229C, strain ROT2, hits give low values 1.01 | S. cerevisiae deletion strains, locus YCL029C, strain bik1, hits give low values 0.996 | S. cerevisiae deletion strains, locus YDL035C, strain GPR1, hits give low values 1.04 | S. cerevisiae deletion strains, locus YDL074C, strain BRE1, hits give low values 1.05 | S. cerevisiae deletion strains, locus YDL101C, strain DUN1, hits give low values 1.03 | S. cerevisiae deletion strains, locus YDL134C, strain PPH21, hits give low values 1.01 | S. cerevisiae deletion strains, locus YDL185W, strain tfp1, hits give low values 1.02 | S. cerevisiae deletion strains, locus YDL192W, strain arf1, hits give low values 1.01 | S. cerevisiae deletion strains, locus YDR101C, strain arx1, hits give low values 1.01 | S. cerevisiae deletion strains, locus YDR150W, strain NUM1, hits give low values 1.02 | S. cerevisiae deletion strains, locus YDR162C, strain NBP2, hits give low values 1.03 | S. cerevisiae deletion strains, locus YDR318W, strain mcm21, hits give low values 1.04 | S. cerevisiae deletion strains, locus YDR388W, hits give low values 0.993 | S. cerevisiae deletion strains, locus YDR502C, strain sam2, hits give low values 1.01 | S. cerevisiae deletion strains, locus YEL061C, strain CIN8, hits give low values 1.01 | S. cerevisiae deletion strains, locus YER110C, hits give low values 0.997 | S. cerevisiae deletion strains, locus YER155C, strain BEM2, hits give low values 1.01 | S. cerevisiae deletion strains, locus YER167W, strain BCK2, hits give low values 1.05 | S. cerevisiae deletion strains, locus YGL078C, strain dbp3, hits give low values 1.01 | S. cerevisiae deletion strains, locus YGL086W, strain mad1, hits give low values 1.03 | S. cerevisiae deletion strains, locus YGL248W, strain PDE1, hits give low values 1.01 | S. cerevisiae deletion strains, locus YGR078C, strain PAC10, hits give low values 1.04 | S. cerevisiae deletion strains, locus YGR135W, strain pre9, hits give low values 1.02 | S. cerevisiae deletion strains, locus YGR229C, strain SMI1, hits give low values 1.05 | S. cerevisiae deletion strains, locus YGR252W, strain gcn5, hits give low values 1.17 | S. cerevisiae deletion strains, locus YHR030C, strain SLT2, hits give low values 1.01 | S. cerevisiae deletion strains, locus YHR079C, strain IRE1 (second series), hits give low values 0.995 | S. cerevisiae deletion strains, locus YHR094C, strain hxt1, hits give low values 0.986 | S. cerevisiae deletion strains, locus YHR129C, strain ARP1, hits give low values 1.01 | S. cerevisiae deletion strains, locus YHR200W, strain rpn10, hits give low values 1.02 | S. cerevisiae deletion strains, locus YIL066C, strain RNR3, hits give low values 1.03 | S. cerevisiae deletion strains, locus YIL073C, strain SPO22, hits give low values 1.09 | S. cerevisiae deletion strains, locus YIL125W, strain kgd1, hits give low values 1.01 | S. cerevisiae deletion strains, locus YIR030C, strain dcg1, hits give low values 0.997 | S. cerevisiae deletion strains, locus YJL095W, strain BCK1, hits give low values 1.02 | S. cerevisiae deletion strains, locus YJL134W, strain LCB3, hits give low values 1.02 | S. cerevisiae deletion strains, locus YJL168C, strain set2, hits give low values 0.987 | S. cerevisiae deletion strains, locus YJL187C, strain SWE1 (second series), hits give low values 1.02 | S. cerevisiae deletion strains, locus YJR043C, strain POL32, hits give low values 1.06 | S. cerevisiae deletion strains, locus YJR075W, strain HOC1, hits give low values 1.07 | S. cerevisiae deletion strains, locus YKL009W, strain mrt4, hits give low values 1.03 | S. cerevisiae deletion strains, locus YKL068W, hits give low values 1.01 | S. cerevisiae deletion strains, locus YKL085W, strain MDH1 (second series), hits give low values 1.03 | S. cerevisiae deletion strains, locus YKL085W, strain MDH1, hits give low values 1.03 | S. cerevisiae deletion strains, locus YKL190W, strain CNB1, hits give low values 1.02 | S. cerevisiae deletion strains, locus YKR001C, strain vps1, hits give low values 1.02 | S. cerevisiae deletion strains, locus YLR039C, strain RIC1, hits give low values 1.07 | S. cerevisiae deletion strains, locus YLR058C, strain SHM2, hits give low values 1.02 | S. cerevisiae deletion strains, locus YLR102C, strain apc9, hits give low values 0.986 | S. cerevisiae deletion strains, locus YLR262C, strain YPT6, hits give low values 1.1 | S. cerevisiae deletion strains, locus YLR268W, strain sec22, hits give low values 1.01 | S. cerevisiae deletion strains, locus YLR330W, strain CHS5, hits give low values 1.01 | S. cerevisiae deletion strains, locus YLR342W, strain FKS1 (second series), hits give low values 1.09 | S. cerevisiae deletion strains, locus YLR371W, strain rom2, hits give low values 0.975 | S. cerevisiae deletion strains, locus YLR418C, strain cdc73, hits give low values 1.01 | S. cerevisiae deletion strains, locus YML016C, strain PPZ1, hits give low values 1.02 | S. cerevisiae deletion strains, locus YML032C, strain rad52, hits give low values 1.05 | S. cerevisiae deletion strains, locus YML124C, strain tub3, hits give low values 1.01 | S. cerevisiae deletion strains, locus YMR078C, strain ctf18, hits give low values 1 | S. cerevisiae deletion strains, locus YMR223W, strain ubp8, hits give low values 1.04 | S. cerevisiae deletion strains, locus YMR263W, strain SAP30, hits give low values 1.04 | S. cerevisiae deletion strains, locus YMR307W, strain GAS1, hits give low values 1.14 | S. cerevisiae deletion strains, locus YNL067W, strain RPL9B, hits give low values 1.02 | S. cerevisiae deletion strains, locus YNL128W, strain TEP1, hits give low values 1.03 | S. cerevisiae deletion strains, locus YNL153C, strain GIM3, hits give low values 1.03 | S. cerevisiae deletion strains, locus YNL233W, strain BNI4, hits give low values 1.03 | S. cerevisiae deletion strains, locus YNL250W, strain rad50, hits give low values 1.02 | S. cerevisiae deletion strains, locus YNL271C, strain bni1, hits give low values 1.01 | S. cerevisiae deletion strains, locus YNL298W, strain CLA4, hits give low values 1.04 | S. cerevisiae deletion strains, locus YNL307C, strain MCK1, hits give low values 1.02 | S. cerevisiae deletion strains, locus YNL322C, strain KRE1, hits give low values 1.02 | S. cerevisiae deletion strains, locus YNR052C, strain pop2, hits give low values 1 | S. cerevisiae deletion strains, locus YOL006C, strain TOP1, hits give low values 1.05 | S. cerevisiae deletion strains, locus YOL012C, strain htz1 1.01 | S. cerevisiae deletion strains, locus YOL147C, strain pex11, hits give low values 0.995 | S. cerevisiae deletion strains, locus YOR061W, strain CKA2, hits give low values 1.02 | S. cerevisiae deletion strains, locus YOR069W, strain VPS5, hits give low values 1.01 | S. cerevisiae deletion strains, locus YOR136W, strain idh2, hits give low values 1.02 | S. cerevisiae deletion strains, locus YOR144C, strain elg1, hits give low values 1.01 | S. cerevisiae deletion strains, locus YOR184W, strain ser1, hits give low values 1.07 | S. cerevisiae deletion strains, locus YOR316C, strain cot1, hits give low values 0.99 | S. cerevisiae deletion strains, locus YPL055C, strain LGE1, hits give low values 1.1 | S. cerevisiae deletion strains, locus YPL241C, strain CIN2, hits give low values 1.02 | S. cerevisiae deletion strains, locus YPR119W, strain clb2, hits give low values 0.984 | S. cerevisiae deletion strains, locus YPR141C, strain kar3, hits give low values 1.02 | S. cerevisiae deletion strains, locus YPR163C, strain tif3, hits give low values 1 | S. cerevisiae deletion strains, locus YPR167C, strain met16, hits give low values 1.01 | S. cerevisiae deletion strains, strain wtn01, hits give low values 0.994 | S. cerevisiae strains, strain wild type, hits give low values 1.03
